Source: PubChem BioAssay
Several values for one entry are separate records, joined by “and”; a condition that tells them apart may be missing. Identical values can stand only once. Values without a mark were called inactive. How the calls were made is not given here. Where a SMILES comes first, the peptide text is derived from it.

Each molecule was assayed against Botulinum neurotoxin type A (Clostridium botulinum) (UniProt P0DPI0) (assay: BoNT/A light chain protease inhibitors, biochemical, multiplex microsphere flow cytometry, validation set (AID 588460)). Conditions: at 10 µM, hits give high values.
In the case of `CCN(CC)CCNC(=O)c1ccc(NC(C)=O)cc1`, the inhibition is reported as 1.2% and -1.2%. `COc1cc2c(cc1OC)/C(=C/c1ccc(Cl)cc1)C(=O)OC2` was tested, and the inhibition was 0.8%. With `COc1ccc(CCn2c(C)cc3c(c2=O)C(c2ccncc2)C(C#N)=C(N)O3)cc1OC` (stereo not given) the inhibition was -0.6%. For `COc1ccc(/C=C\c2nc(=O)c3ccccc3o2)cc1`, the inhibition was -0.8%. Molecule `CC(C)(C)OC(=O)N1CC(O)CC1C(=O)OCC(=O)c1ccc(Cl)cc1` (stereo not given) has an inhibition of -2.3%. Molecule `Fc1ccc(-c2cc(-c3ccccc3)nc(-n3cccn3)n2)cc1` has an inhibition of -0.2%. `COc1cc2c(cc1OC)C(c1ccccc1)=NCC2` showed an inhibition of 0.8%. Work on `CC1(C)CC(CNCCC(c2ccc(F)cc2)c2ccco2)CCO1` (stereo not given) yielded an inhibition of -1.4%. `CCC[C@@H]1C[C@@H](C(=O)N[C@H]([C@@H](C)O)[C@H]2O[C@H](SC)[C@H](O)[C@@H](O)C2O)N(C)C1` (stereo not given in full) was tested, and the inhibition was -1.6%. Molecule `COC(=O)CCC(=O)CN` has an inhibition of 0.6%. In the case of `O=C(NCC1CCCO1)c1ccc(OC2CCN(C(=O)C3CC3)CC2)cc1` (stereo not given), the inhibition is reported as 0.5%.

Each molecule was assayed against Lethal factor (Bacillus anthracis) (UniProt P15917) (assay: Lethal factor protease inhibitors, Bacillus anthracis, multiplex microsphere cleavage assay, validation set (AID 588461)). Conditions: flow cytometry, at 10 µM, hits give high values.
In the case of `O=C(O)CCn1cnc2ccccc2c1=O`, the inhibition is reported as -3.5%. In the case of `Clc1ccc2c(c1)[C@H]1OCC[C@H]1[C@@H](c1ccco1)N2`, the inhibition is reported as -4.1%. `CC1CCN(CCOCCOc2ccccc2Br)CC1` showed an inhibition of 3.9%. `O=C(/C=C/c1ccc(Cl)cc1)NCCc1ccccc1` showed an inhibition of 2.3%. `Cc1[nH]nc(-c2ccc(O)cc2O)c1Oc1ccccc1` was tested, and the inhibition was -5.3%. Molecule `Cc1nc(N)sc1C(=O)N/N=C/c1ccco1` has an inhibition of 0.8%. With `Nc1cccc(C(=O)O)c1` the inhibition was 3.3%. `Cc1ccc2c(ccc(=S)n2C)c1` showed an inhibition of 7.4%. `Cc1ccccc1C(=O)NCC(=O)O` was tested, and the inhibition was 2.8%. For `COC(=O)C1=C(C)N(C)C(=S)NC1c1ccc(Cl)cc1` (stereo not given), the inhibition was -4%. `Cc1ccc(N2C(=O)c3ccccc3C2=O)cc1C` was tested, and the inhibition was -0.8%. `CC(C)(C)NCC(O)c1cc(O)cc(O)c1` (stereo not given) gave an inhibition of 3.9%. `CCCCOc1ccc(OCCCN2CCOCC2)cc1` was tested, and the inhibition was -4.8%. `Cc1cc(-c2nn(-c3ccccc3F)cc2CN2CCCC(O)C2)c(C)s1` (stereo not given) gave an inhibition of -0.9%. In the case of `CC(=O)NC(CC(C)C)C(=O)NC(Cc1ccccc1)C(N)=O` (stereo not drawn) (Ac-Leu-Phe-NH2; configuration not given here), the inhibition is reported as -1.4%. `c1ccc(Cn2nnc3cnccc32)cc1` was tested, and the inhibition was 1.4%. `O=C(/C=C/c1ccccc1)c1ccccc1` showed an inhibition of -0.6%. In the case of `COc1ccc(C(=O)c2oc3ccc(Br)cc3c2NC(C)=O)cc1`, the inhibition is reported as -3.6%. `N/C(=N\OC(=O)CCCOc1ccc(Cl)cc1Cl)c1ccccn1` was tested, and the inhibition was -0.4%. Molecule `CC(C)CC(=O)OC1C(N2CCOCC2)c2c(ccc(/C=C/C(=O)N3CCOCC3)c2O)OC1(C)C` (stereo not given) has an inhibition of -0.5%. With `NNC(=O)c1ccncc1` the inhibition was 5.3%. Molecule `N=c1nc(N2CCCCC2)cc(N)n1O` has an inhibition of 0.9%. Molecule `COc1ccc(/C=C/C(=O)c2cc3cccc(OC)c3oc2=O)cc1` has an inhibition of 8.8%. Molecule `Oc1[nH]c2ccccc2c1C1=NCCCC1` has an inhibition of -8.7%. In the case of `C=CC1=C(C(=O)O)N2C(=O)C(NC(=O)Cc3ccccc3)C2SC1` (stereo not given), the inhibition is reported as -3.4%. In the case of `O=C1C(=O)c2ccccc2C(O)=C1c1ccccc1F`, the inhibition is reported as -1.5%. `CC(C)C1Cc2[nH]c(=O)c(C(=O)O)cc2CO1` (stereo not given) showed an inhibition of -1.4%. Work on `CC1CCc2cc(F)cc3c(=O)c(C(=O)O)cn1c23` (stereo not given) yielded an inhibition of 3.5%. With `CCN(CC)CCNC(=O)c1ccc(NC(C)=O)cc1` the inhibition was -6.2% and -1.6%. In the case of `COc1cc2c(cc1OC)/C(=C/c1ccc(Cl)cc1)C(=O)OC2`, the inhibition is reported as -1.5%. `COc1ccc(CCn2c(C)cc3c(c2=O)C(c2ccncc2)C(C#N)=C(N)O3)cc1OC` (stereo not given) was tested, and the inhibition was -6.7%. `COc1ccc(/C=C\c2nc(=O)c3ccccc3o2)cc1` gave an inhibition of -3.7%. With `CC(C)(C)OC(=O)N1CC(O)CC1C(=O)OCC(=O)c1ccc(Cl)cc1` (stereo not given) the inhibition was 0.1%. With `Fc1ccc(-c2cc(-c3ccccc3)nc(-n3cccn3)n2)cc1` the inhibition was 2.3%. `COc1cc2c(cc1OC)C(c1ccccc1)=NCC2` was tested, and the inhibition was 7%. In the case of `CC1(C)CC(CNCCC(c2ccc(F)cc2)c2ccco2)CCO1` (stereo not given), the inhibition is reported as 3.4%. For `CCC[C@@H]1C[C@@H](C(=O)N[C@H]([C@@H](C)O)[C@H]2O[C@H](SC)[C@H](O)[C@@H](O)C2O)N(C)C1` (stereo not given in full), the inhibition was 0.6%. `COC(=O)CCC(=O)CN` was tested, and the inhibition was 0.6%. `O=C(NCC1CCCO1)c1ccc(OC2CCN(C(=O)C3CC3)CC2)cc1` (stereo not given) showed an inhibition of -2.8%.
